# Structures can show the parent of a compound that is named as a salt.
# Test system: hN + hpA co-culture (H1 iNGN2 human neurons + human primary astrocytes)
# Test: presynaptic density (SYNAPSIN1 puncta per MAP2 neurite area), Z-score vs DMSO controls; higher = more presynaptic puncta (synapse-promoting)
# Details: 3 µM; 72 h
# 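Note: immunostained co-cultures imaged by high-content microscopy, Z-score per plate against mean and SD of 0.1% DMSO wells, compounds added on differentiation day 18, analysed day 21.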
row,Compound,presynaptic density (Z-score)
1,COc1ccc2[nH]c([S@@+]([O-])Cc3ncc(C)c(OC)c3C)nc2c1 [Esomeprazole Sodium],0.0968
2,COC1CC2CCC(C)C(O)(O2)C(=O)C(=O)N2CCCCC2C(=O)OC(C(C)CC2CCC(OC(=O)C(C)(CO)CO)C(OC)C2)CC(=O)C(C)C=C(C)C(O)C(OC)C(=O)C(C)CC(C)C=CC=CC=C1C (centres undefined) [Temsirolimus (CCI-779],0.145
3,COc1cc(N2CCC(N)CC2)ccc1Nc1ncc(Cl)c(-c2c[nH]c3ccccc23)n1,-0.26
4,O=C(N/N=C/c1ccc(O)c(O)c1)c1cc2ccccc2cc1O,-0.146
5,N#CSc1cc(SC#N)c(N)nc1N,-0.815
6,CC12CC3CC(C)(C1)CC(N)(C3)C2,-1.67
7,C[S+]([O-])c1ccc(-c2nc(-c3ccc(F)cc3)c(-c3ccncc3)[nH]2)cc1 (centres undefined),-1.11
8,CC(C)(C)c1cc(C(C)(C)C)c(NC(=O)c2c[nH]c3ccccc3c2=O)cc1O [Ivacaftor (VX-770)],0.324
9,COc1cc(OC)c(/C=C/S(=O)(=O)Cc2ccc(OC)c(NCC(=O)O)c2)c(OC)c1,-3.31
10,CC[C@H](C)C(=O)O[C@H]1C[C@@H](C)C=C2C=C[C@H](C)[C@H](CC[C@@H]3C[C@@H](O)CC(=O)O3)[C@H]21,1.56
11,C=CCNC1=C2C[C@@H](C)C[C@H](OC)[C@H](O)[C@@H](C)/C=C(\C)[C@H](OC(N)=O)[C@@H](OC)/C=C\C=C(/C)C(=O)NC(=CC1=O)C2=O [17-AAG (Tanespimycin)],0.868
12,O=S(=O)(c1ccccc1)N(CC(F)(F)F)c1ccc(C(O)(C(F)(F)F)C(F)(F)F)cc1,-0.732
13,CC(CCc1ccccc1)NCC(O)c1ccc(O)c(C(N)=O)c1 (centres undefined) [Labetalol HCl],-0.733
14,C[C@H](NCc1ccc(OCc2cccc(F)c2)cc1)C(N)=O [Safinamide Mesylate],-0.055
15,O=C(O)Cn1nnc(-c2cc(N3CCC(Oc4cc(F)ccc4Br)CC3)no2)n1,-0.606
16,CCc1c2c(nc3ccc(O)cc13)-c1cc3c(c(=O)n1C2)COC(=O)[C@]3(O)CC,0.761
17,Cc1cc(-c2ccc(CC(=O)Nc3ccc(-c4cccnc4)cc3)cc2)ccn1,0.0884
18,CC(C)(C)n1nc(-c2ccc(Cl)cc2)c2c(N)ncnc21,0.793
19,Nc1ncnc2c1c(-c1cccc(OCc3ccccc3)c1)cn2C1CC(CN2CCCC2)C1 (centres undefined),-1.9
20,O=C(C[S+]([O-])Cc1ccco1)NC/C=C\COc1cc(CN2CCCCC2)ccn1 (centres undefined) [Lafutidine],-0.624

row,Compound,presynaptic density (Z-score)
1,COCCOc1ccc2c(c1)ncn2-c1ccc2cccc(N3CCC(N)CC3)c2n1,-0.271
2,COc1cccc(-c2cc(F)ccc2C2Cc3nc(N)nc(C)c3C(=O)N2)n1 (centres undefined),2.18
3,OCCOc1ccc(/C(=C(/CCCl)c2ccccc2)c2ccccc2)cc1 [Ospemifene],-0.588
4,Cc1cn(-c2cc(NC(=O)c3ccc(C)c(Nc4nccc(-c5cccnc5)n4)c3)cc(C(F)(F)F)c2)cn1 [Nilotinib (AMN 107 or Tasigna)],-1.02
5,OC(CC1c2ccccc2-c2cncn21)C1CCCCC1 (centres undefined),0.156
6,COC(=O)C1=C(C#N)NC(C)=C(C(=O)OC(C)C)C1c1cccc([N+](=O)[O-])c1 (centres undefined) [Nilvadipine],-0.965
7,CC(NC(=O)Cc1cc(F)cc(F)c1)C(=O)NC1C(=O)N(C)c2ccccc2-c2ccccc21 (centres undefined),-0.744
8,CC(C)(C)c1cc(/C=C(\C#N)C(N)=S)cc(C(C)(C)C)c1O [Tyrphostin AG 879],-0.121
9,O=C(NCCN1CCOCC1)c1ccc(Cl)cc1,0.253
10,NC(=O)c1ccc(-c2nc(-c3ccc4c(c3)OCO4)c(-c3ccccn3)[nH]2)cc1,0.232
11,CS(=O)(=O)c1cccc(CNc2nc(Nc3ccc4c(c3)CCC(=O)N4)ncc2C(F)(F)F)c1,1.04
12,CCCCN1CCCCC1C(=O)Nc1c(C)cccc1C (centres undefined) [Bupivacaine HCl],-0.239
13,CC(C=CC(=O)NO)=CC(C)C(=O)c1ccc(N(C)C)cc1 (centres undefined) [Trichostatin A (TSA)],11.2
14,FC(F)(F)c1ccc(/C=C/c2nc(COc3ccc(CCCCn4ccnn4)cc3)co2)cc1 [Mubritinib (TAK 165)],-3.36
15,COc1cc2c(Nc3ccc(NC(=O)c4ccccc4)cc3)ncnc2cc1OCCCN1CCOCC1,-1.71
16,CCc1nc(N)nc(N)c1-c1ccc(Cl)cc1,-0.391
17,CCOc1ccc(Cc2cc([C@@H]3O[C@H](CO)[C@@H](O)[C@H](O)[C@H]3O)ccc2Cl)cc1 [Dapagliflozin],0.756
18,Cc1[nH]c2ccccc2c1C1=C(NCCc2ccc(F)cc2)C(=O)N(C)C1=O,-0.562
19,COc1cc(OC)c(NC(=O)Nc2cc(C)on2)cc1Cl,-0.694

# Source: the supplement of paper PMC10121225
